# From PubChem
# D2 ag-1 = activates the human D2 dopamine receptor; P14416; activation, % at 2 µM; AID 485358; actives 0.53% (n = 340,000); HEK293 T-REx D2 cells, calcium flux agonist mode;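 active means activation over 3 SD above normal in the single-dose calcium agonist read, cut at about 30% in these data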
# Target sequence (P14416 whole entry, looked up): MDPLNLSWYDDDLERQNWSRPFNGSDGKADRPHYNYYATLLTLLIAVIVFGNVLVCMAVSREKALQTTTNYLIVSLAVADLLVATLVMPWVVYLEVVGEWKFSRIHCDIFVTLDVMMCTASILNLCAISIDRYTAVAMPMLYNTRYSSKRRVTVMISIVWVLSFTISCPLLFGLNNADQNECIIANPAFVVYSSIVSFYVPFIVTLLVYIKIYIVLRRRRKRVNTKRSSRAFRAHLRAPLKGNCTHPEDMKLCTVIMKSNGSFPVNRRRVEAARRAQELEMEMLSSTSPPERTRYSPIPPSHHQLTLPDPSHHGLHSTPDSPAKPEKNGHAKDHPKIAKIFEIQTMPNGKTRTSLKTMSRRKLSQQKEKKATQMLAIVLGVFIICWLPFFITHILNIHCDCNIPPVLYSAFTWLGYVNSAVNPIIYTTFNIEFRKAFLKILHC
#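 Calcium-flux readout, 1 cycle/sec over 180 s following compound pin transfer, in inducible HEK293 Trex D2 cells (force-coupled); dopamine controls included. Positive calcium responses during this window marked compounds as potential agonists.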
# D2 PAM-1 = human D2 receptor positive allosteric modulation; DiscoveRx D2 beta-arrestin cells, luminescence, 90 min; 100% = 57 uM dopamine signal; actives 0.23% (n = 360,000); P14416; potentiation, % (no concentration beside the values); in the data active means potentiation above about 50%; inconclusive means mostly about 30% to 49%
#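 PathHunter D2 cells, attached overnight at 37 deg C, received compound in DMSO plus dopamine at EC20 (50 nM final) for 90 min at 37 deg C. Beta-arrestin recruitment was read as luminescence after 1 h with detection reagent at ambient temperature.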
# D2 antag = antagonists of human D2 dopamine receptor. inhibition, % at 10 µM. actives 2% (n = 340,000). P14416. HEK293 TREx D2 cells, calcium flux, dopamine EC80; in the data active means inhibition above about 30%; inactive means below that, where a call was filed
#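 Cells plated overnight at 30 C with tetracycline; no-wash calcium dye, 30–90 min RT; 10 s baseline; compound pinned; 180 s read; EC80 dopamine added; another 180 s read.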
# D2 ag-2 = human D2 receptor agonism in beta-arrestin assay; DiscoveRx PathHunter D2 beta-arrestin, luminescence, 90 min; 100% = 57 uM dopamine signal; activation, % (no concentration beside the values); actives 0.084% (n = 360,000); in the data active means activation above about 40%; inconclusive means between about 15% and that limit
#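 Agonist mode: compounds alone added to overnight-plated D2 PathHunter cells for 90 min at 37 C, with 57 uM final dopamine (EC100) defining full response. Beta-arrestin recruitment detected by chemiluminescent reagent, read after 1 h at ambient temperature.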
# D2 PAM-2 = positively modulates the human D2 dopamine receptor allosterically; HEK293 T-REx D2, calcium flux, EC20 dopamine potentiation; actives 0.34% (n = 340,000); P14416; AID 485347; potentiation, % at 10 µM;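 active means potentiation over 3 SD above the plate norm, cut at about 30% in these data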
#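 Using a no-wash calcium dye in inducible, force-coupled HEK293 Trex cells expressing D2, we tracked fluorescence each second for 180 s after compound, then for 180 s after EC20 dopamine to detect augmented signalling.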
# Numbers stand for hits; i = inactive; ? = inconclusive; nt = no result given. The list is not random: actives were taken first. Their share in the collection is about 2.4%.
SMILES,D2 ag-1,D2 PAM-1,D2 antag,D2 ag-2,D2 PAM-2
COc1cccc(C(=O)NNC(=O)c2ccccc2)c1,i,i,i,i,i
Cc1c(NC(=O)CSc2ccccc2F)c(=O)n(-c2ccccc2)n1C,i,i,i,i,46
Cn1c(=O)c2c(nc(NCc3ccco3)n2C/C=C/c2ccccc2)n(C)c1=O,i,64,i,i,i
CC(=O)Nc1ccc(NC(=O)CSc2ccc3nnc(CCNC(=O)c4ccccc4)n3n2)cc1,i,i,i,i,i
O=C1c2[nH]nc(-c3ccccc3O)c2C(c2ccc(Cl)cc2)N1CCc1ccccc1 (stereo not drawn),i,nt,nt,nt,i
CCN(CC)CCNC(=O)c1cc(Cl)c(N)cc1OC,i,i,81.8,i,i
Cc1ccc(S(=O)(=O)Nc2ccc(O)c3cccnc23)cc1,i,?,i,i,31
Cc1c(C#N)c(N)c(C(=O)c2ccccc2)n1Cc1ccccc1,i,i,i,i,i
Cc1ccc(C)c(N(CC(=O)NC2CCCC2)C(=O)CCC(=O)Nc2cc(C)on2)c1,i,i,36,i,i
COc1ccccc1C(=O)Oc1cc(N)n(S(=O)(=O)c2ccc(C)cc2)n1,i,i,i,i,i
O=C(Cc1ccccc1)NN1C(=O)/C(=C/c2ccccc2C(=O)O)SC1=S,i,i,31,i,i
CC(=O)c1ccc(N2CCN(C(=O)c3cccc(Oc4ccccc4)c3)CC2)cc1,i,i,35,i,i
O=C(c1ccccc1F)N1CCN(S(=O)(=O)c2ccc3c(c2)OCCO3)CC1,i,i,i,i,i
COc1cc(C(CCN2CCCC2)c2c(OC)cc(OC)c3ccc(=O)oc23)cc(OC)c1OC (stereo not drawn),i,i,33,i,i
COc1ccc(Cl)cc1NC(=O)C1CCN(C(=O)C2CC(=O)N(c3ccc(C)cc3)C2)CC1 (stereo not drawn),i,i,37,i,i
COc1ccc(NS(=O)(=O)c2cc(Br)cc3c2N(C(C)=O)CC3)cc1,i,i,63,i,i
O=C(CCc1nc2ccccc2c(=O)[nH]1)Nc1ccc(F)cc1,i,i,i,i,i
O=C(NCc1ccccn1)c1cccc(S(=O)(=O)Nc2ccc(F)cc2)c1,i,i,i,i,i
NNC(=O)CNS(=O)(=O)c1ccc([N+](=O)[O-])cc1,i,i,49,i,i
Cc1ccc(OCC(=O)Nc2ccc3nc(SCC(=O)N4CCCC4)sc3c2)cc1,i,nt,nt,nt,i
Cc1cc2c(OCC(O)CNC3CCCCC3)cccc2[nH]1 (stereo not drawn),i,i,60,i,i
CCCN1CC23C=CC(O2)C(C(=O)O)C3C1=O (stereo not drawn),i,i,48,i,i
Cc1cc(C)n(C(C)CC(=O)Nc2cccc(C(F)(F)F)c2)n1 (stereo not drawn),i,nt,nt,nt,i
CCOC(=O)C1CCN(C(=O)C2CCN(S(=O)(=O)c3c(C)noc3/C=C/c3ccc(C)cc3)CC2)CC1,i,nt,nt,nt,i
CCOc1ccc(NC(=O)CC2C(=O)N(c3ccccc3)C(=O)N2CCc2ccc(OC)cc2)cc1 (stereo not drawn),i,nt,nt,nt,i
SMILES,D2 ag-1,D2 PAM-1,D2 antag,D2 ag-2,D2 PAM-2
Nc1ncc(Br)cc1S(=O)(=O)NCCC(=O)NCc1ccc(F)cc1,i,i,i,i,i
COc1cc(NC(c2ccccc2)c2ccccc2)cc(OC)c1OC,i,i,i,i,i
CC(=O)N1c2ccc(S(=O)(=O)N(C)CC(=O)NCc3ccccc3)cc2CC1C (stereo not drawn),i,i,i,i,i
COc1ccc(-c2[nH]c(-c3ccc(OC)c(OC)c3)nc2SCC(=O)Nc2ccccc2)cc1,nt,nt,nt,nt,i
Cc1cc(N2CCCC2)ccc1/C=C1/C(=O)N(C)C(=S)N1C,i,i,59.5,i,i
CCC(=O)N1CCc2cc(CNC(=O)c3ccc(OC)cc3)ccc21,i,nt,nt,nt,i
COc1cc(S(=O)(=O)N2CCC(c3nc4ccccc4s3)CC2)ccc1S(=O)(=O)N1CC(C)CC(C)C1 (stereo not drawn),i,i,i,i,34
COc1ccc(CNC(=O)CCNS(=O)(=O)c2cc(Br)cnc2N)cc1,i,i,i,i,45.7
Cc1ccc(C(=O)c2oc3ccccc3c2NC(=O)c2cc(-c3ccc(Cl)cc3)on2)cc1,i,nt,nt,nt,i
Cc1ccc(C)c(CSc2nnc(C)n3c2cc2sccc23)c1,i,nt,nt,nt,i
COc1ccc(C(NC(=O)C2CCN(CCOc3ccc(Cl)cc3Cl)CC2)c2cccs2)cc1 (stereo not drawn),nt,i,nt,70,nt
Cc1ccccc1-c1cc(C(=O)NCc2ccc3c(c2)OCO3)n(CC2CC(c3cccnc3)=NO2)n1 (stereo not drawn),i,i,83,i,i
CN(CC(=O)Nc1cccc(C#N)c1)Cc1ccc(Cl)cc1,i,i,68,i,i
CCCCOc1ccc(CN(C)c2ncnc(N)n2)cc1,i,i,30.7,i,i
O=C(NCCN1CCN(C(=O)c2cccc(Br)c2)CC1)C(=O)Nc1ccc(Br)cc1,i,i,i,i,i
Cc1ccc(Sc2c(C(=O)NCc3ccccc3C)[nH]c3ccccc23)cc1,i,nt,nt,nt,i
O=C(CNC(=O)c1cccc(-n2cnnn2)c1)Nc1ccc(F)c(F)c1,i,i,38,i,i
Cn1c(CS(=O)Cc2c(Cl)cccc2Cl)nnc1SCc1ccc(Cl)cc1 (stereo not drawn),i,i,31,i,i
CCOc1ccccc1NC(=O)CSc1ccc([N+](=O)[O-])cc1,i,i,41,i,i
O=C(CNC(=O)c1ccco1)NCC(=O)OCC(=O)c1ccc(Cl)c([N+](=O)[O-])c1,i,i,i,i,38
CCOC(=O)CC1C(=O)NCCN1C(=S)NC(=O)c1ccc(C)c(Br)c1 (stereo not drawn),nt,i,nt,i,nt
Cc1noc(/C=C/N(C)C)c1S(=O)(=O)N1CCCC(C(=O)Nc2ccc(F)cc2F)C1 (stereo not drawn),i,i,54.1,i,i
Cc1cccc(NC(=O)Cn2cnc3sc(C)c(S(=O)(=O)N4CCC(C)CC4)c3c2=O)n1,i,i,31.6,i,i
Cc1cc(/C=C2/C(=O)N(C)C(=S)N2C)ccc1N1CCCC1,31.9,i,i,i,i
CCc1cc2cccc(C)c2nc1SCC(=O)c1ccc(NC(C)=O)cc1,i,i,47,i,i
CC12CN3CC(C)(CN(C1)C3c1ccc(Br)cc1O)C2 (stereo not drawn),i,i,36,i,i
Cc1ccc(NS(=O)(=O)c2ccc3[nH]c4c(c3c2)CCCCCC4)cc1,i,nt,nt,nt,i
Cn1nnnc1SCCCNCc1cccc(OCc2ccccc2F)c1,i,nt,nt,nt,nt
